IP6K1 inhibitor – IP6K1 kinase inhibition; Q92551; IP6K1 kinase, ADP-Glo luminescence, 2 h; hits give low values; activity change, % (series mostly up to about 58 µM); 140,000 tested, 0.81% active; in the data active = activity change below about -25%; also: % is scaled to controls: 0 for no effect and ±100 for the full control effect
Target sequence (Q92551 whole entry, looked up): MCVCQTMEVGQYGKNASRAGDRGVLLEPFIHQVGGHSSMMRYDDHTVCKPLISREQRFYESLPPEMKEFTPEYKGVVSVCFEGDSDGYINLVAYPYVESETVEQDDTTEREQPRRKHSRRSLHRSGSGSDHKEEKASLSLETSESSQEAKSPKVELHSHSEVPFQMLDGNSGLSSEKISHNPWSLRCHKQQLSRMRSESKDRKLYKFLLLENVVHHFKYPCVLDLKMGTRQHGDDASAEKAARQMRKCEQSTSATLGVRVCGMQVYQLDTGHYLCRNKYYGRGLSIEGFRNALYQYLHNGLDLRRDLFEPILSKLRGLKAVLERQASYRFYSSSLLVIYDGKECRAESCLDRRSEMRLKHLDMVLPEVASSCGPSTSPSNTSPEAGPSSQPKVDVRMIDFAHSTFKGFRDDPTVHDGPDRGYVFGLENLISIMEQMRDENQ
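ADP-Glo luminescence measures ADP made by human IP6K1 during a 2 h RT reaction with ATP/IP6 (mix at 1.3 mM/130 uM); top library doses 57.5 and 19.1 uM final.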
KDM5B inhibitor – blocks human KDM5B histone demethylase activity | Q9UGL1 | 220,000 tested, 2.6% active | AID 1347165 | Potency, µM (top dose mostly 57.7 µM), most hits filed as inhibitors | KDM5B demethylase, FDH-coupled NADH fluorescence (FDH is formaldehyde dehydrogenase); also: potency is read from the fitted curve at half-maximal effect; 0% is about no effect; nearly all actives have a fitted effect of over 70% in size
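Here, H3K4me3 peptide (12.5 µM in substrate mix) is demethylated by KDM5BΔAP, 200 nM final, after 10 min compound exposure. Formaldehyde product is coupled through FDH (0.25 U/mL in mix) to NADH fluorescence; 30-min ΔRFU feeds dose-response curves.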
An asterisk follows results filed as active; i = inactive; ? = inconclusive; nt = no result shown. Hits are enriched below; roughly 2.8% of the tested compounds scored in any of these assays.

SMILES	IP6K1 inhibitor	KDM5B inhibitor
O=C(NCC(F)F)c1cc(-c2cccs2)c2cccn2n1	7.0	nt
COc1ncccc1-c1cnc2[nH]cc(CC(=O)Nc3ccccc3)c2c1	-1.8	35.5µM*
CN(c1cc(=O)c2ccnc(-c3cncnc3)c2o1)C1CCOCC1	-16.3	i
CNC(=O)c1ccc2c(c1)OCCN(c1ccccc1)C2	-8.2	i
Cc1ccc(NC(=O)Cn2nc3n(c2=O)CCCCC3)cc1F	19.2	i
CC(C)CCNC(=O)c1cccnc1N1CC2CC(C1)[C@H]1CCCC(=O)N1C2 (stereo partly drawn)	22.1	?
Cc1c(CNC2CCC(C)CC2)c(C(=O)O)c(C)n1Cc1ccc(Cl)cc1 (stereo not drawn)	-13.0	i
COc1ccc(S(=O)(=O)Nc2ccc(Nc3cc(N4CCCC4)nc(C)n3)cc2)c(C)c1C	nt	i
COc1ccc(-c2cnc3[nH]cc(CC(=O)Nc4cccnc4)c3c2)cc1	-23.6	39.8µM*
CN1CCN(c2nccc3c(=O)cc(N(C)C4CCOCC4)oc23)CC1	-17.7	39.8µM*
C=CCNC(=O)N[C@H]1C[C@H]2C(=O)Nc3ccc(-c4cccs4)cc3C(=O)N2C1	8.4	?
COc1ncccc1-c1cnc2[nH]cc(CC(=O)Nc3ccccc3C)c2c1	-7.2	?
Fc1cccc(F)c1CNCCN1CCCC1	nt	i
CCCCOc1ccc(-c2nc(C3CC(=O)N(c4ccc(OC)cc4)C3)no2)cc1 (stereo not drawn)	-2.3	?
N#CC1(C(=O)NCc2ccccc2)CCCC1	nt	i
COC(=O)c1c(S(=O)(=O)N2CCCCCCC2)sc2c1CCN(C(=O)C1CC=CCC1)C2 (stereo not drawn)	6.5	i
COc1cc(NC(=O)CSc2nc(-c3ccco3)cc(C(F)(F)F)n2)cc(OC)c1OC	-0.6	i
O=C1[C@@H]2C[C@@H](CN2Cc2cnc3ccccc3c2)Oc2ccccc2N1Cc1ccccc1	-1.0	?
COc1cc(CN2CCN(Cc3cnc(C)s3)CC2CCO)cc(OC)c1 (stereo not drawn)	25.0	i
O=C(NC1CC1)C1CCN(C2CCN(C(=O)c3c(O)cccc3O)CC2)CC1	24.1	i
O=C(c1ccncc1)N1CCC(c2nnc3n2CCNC3)CC1	20.7	35.5µM*
CN1C(=O)[C@@H]2C[C@@H](CN2Cc2ccc(F)cc2)Oc2ccccc21	-1.5	i
CCc1noc(-c2cccn3c(CNC(=O)c4cccc(C)c4)nnc23)n1	15.9	28.2µM*
COc1ccccc1CNC(=O)c1cc2c(N3CCCC3)nc(C)cn2n1	13.2	28.2µM*
O=C(NCCCN1CCCc2ccccc21)c1ccc(N2CC3CC(C2)[C@H]2CCCC(=O)N2C3)nc1 (stereo partly drawn)	18.2	?
SMILES	IP6K1 inhibitor	KDM5B inhibitor
NC1CCN(C2CCS(=O)CC2)CC1 (stereo not drawn)	nt	i
CC(C)(C)N(Cc1ccccc1)C(=O)COc1ncnc2ccccc12	nt	i
COCCn1c(N(C)Cc2ccccc2)nc2c1c(=O)n(C)c(=O)n2C	nt	i
Cc1ccc(S(=O)(=O)c2nnn3c2nc(NCCCOC(C)C)c2ccccc23)cc1C	8.1	?
CC1CCN(C(=O)CSc2nc(-c3ccc(C(C)C)cc3)no2)CC1	33.3	i
CCc1noc(-c2cccn3c(CNC(=O)c4ccccc4F)nnc23)n1	-1.1	31.6µM*
CN1Cc2ccc(N3CCOCC3)nc2C(C)(C(=O)NCCCn2ccnc2)C1 (stereo not drawn)	3.3	31.6µM*
CC1(COc2cccnc2)COc2ccc(C(=O)NCc3ccc(F)cc3)cc2N1 (stereo not drawn)	8.2	31.6µM*
Cc1ccc(NC(=O)c2cc3c(cc2C)OCCCO3)cc1	nt	i
OC[C@@H]1CN(C2CCC2)C[C@H]1c1nc(-c2ccncc2)no1	-9.9	i
C=CCO[C@@H]1C[C@H]2C(=O)Nc3ccc(-c4ccc(OC)cc4)cc3C(=O)N2C1	-12.0	35.5µM*
COc1ccc(NC(=O)c2ccc(-n3cccn3)cc2)c(OC)c1	nt	i
FC(F)(F)c1cccc2c(N3CCC4(CCCN4Cc4ncc[nH]4)CC3)ccnc12	36.7	28.2µM*
O=C(Cn1ccn2nc3c(c2c1=O)CCCCC3)Nc1cc(F)ccc1F	6.0	28.2µM*
COc1ccc(C(=O)N[C@@H]2CN(c3ncccn3)C[C@H]2CN(C)C)c(OC)c1	0.2	25.1µM*
O=C1Nc2ccc(-c3cccc(C(F)(F)F)c3)cc2C(=O)N2C[C@H](O)C[C@@H]12	-10.2	?
CCc1nn(-c2ccc(OC)cc2)c(Oc2ccccc2F)c1CCC(=O)NCCOC	-5.3	25.1µM*
CC(=O)Nc1cccc(NC(=O)CSc2nc(=O)[nH]c3c2CCC3)c1	nt	i
COC1CCN(c2ccc(-c3nc(COc4ccccc4)no3)cn2)CC1	10.1	28.2µM*
COc1cc(SC)ccc1C(=O)OC(C)C(=O)c1ccccc1 (stereo not drawn)	nt	i
COCCn1ccc2c(C3=CCOCC3)nc(-c3cccc(N[S+](C)(=O)[O-])c3)cc21	-11.1	i
CCOC(=O)c1csc(NC(=O)C2CC(=O)N(c3n[nH]c4ccccc34)C2)n1 (stereo not drawn)	11.1	i
Cc1ccc2oc(C(=O)O)c(C)c2c1	nt	i
O=C(O)C1CCc2nnc(C3CCCN([S+](=O)([O-])c4ccccc4)C3)n21 (stereo not drawn)	1.5	56.2µM*
CC(C)n1nc(OC(C)(C)C(=O)NC2CCC(O)CC2)c2cc(CN3CCOCC3)ccc21 (stereo not drawn)	7.9	25.1µM*
SMILES	IP6K1 inhibitor	KDM5B inhibitor
CCC(CC)CN1CC2(CCN(C(=O)CCc3cc(=O)[nH]o3)CC2)OC1=O	-2.5	i
COc1ccccc1CNC(=O)C1(CCO)CCN(c2ncccn2)C1 (stereo not drawn)	3.7	20µM*
COc1cccc(NC(=O)Nc2cccc(-c3ccc(N4CCOCC4)nn3)c2)c1	-20.6	i
Cc1cccc(Cn2c(=O)n(CCCCC(=O)NCc3ccc4c(c3)OCO4)c(=O)c3ccccc32)c1	1.5	i
Cc1onc(-c2ccccc2Cl)c1-c1nc(C2CCOC2)no1 (stereo not drawn)	0.4	i
COc1ccc(CNC(=O)CCS(=O)(=O)c2cc3c4c(c2)CCN4C(=O)CC3)cc1	-8.7	i
Cc1cc(NC(=O)Cn2ccn3nc4c(c3c2=O)CCCC4)no1	-0.1	25.1µM*
CN1CCCC2(CCN(C(=O)c3cc(=O)[nH]c4ccc(F)cc34)C2)C1=O (stereo not drawn)	-13.8	25.1µM*
O=C(NC1CCc2nn(CC3CC3)c(=O)n2CC1)c1cc2ccccc2[nH]1 (stereo not drawn)	-5.2	?
CCn1nc(C(=O)Nc2cc(Cl)ccc2N2CCCCC2)c2ccccc2c1=O	nt	i
COC(=O)N1CCn2ncc(C(=O)Nc3ccc(Cl)cc3Cl)c2C1	-5.2	i
O=C(c1cccc2[nH]ccc12)N1CCC(n2cc(-c3nc(-c4ccccc4)no3)nn2)C1 (stereo not drawn)	6.0	25.1µM*
